High-throughput results: PubChem, National Center for Advancing Translational Sciences (NCATS)
A selection: hits, their analogues and other compounds. The true share with any hit is near 19%.
HT1080-NT tox – qHTS for induction of synthetic lethality in tumor cells producing 2HG: qHTS for the HT-1080-NT fibrosarcoma cell line; HT-1080-NT fibrosarcoma viability, CellTiter-Glo ATP luminescence, 48 h; hit rate 1.6% among 360,000; Potency, µM (titrated, usually from 46.1 µM), for the others: top-dose activity, negative = less viability, hits mostly cytotoxic;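 also: NT is the 2HG producing partner of a matched IDH1 knockdown line; potency is read from the fitted curve at half-maximal effect; 0% = DMSO-treated cells and -100% = media-only wells without cells; nearly all actives have a fitted effect of over 55% in size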
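Toxicity toward the 2HG-producing NT line was scored as %Activity, normalised to DMSO and no-cell wells, from CellTiter-Glo luminescence after 48 hours' treatment.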
TDP1 cell noCPT – qHTS for Inhibitors of human tyrosyl-DNA phosphodiesterase 1 (TDP1): qHTS in cells in absence of CPT; DT40 Tdp1-/- hTDP1 cells, no CPT, ATP luminescence, 48 h; Potency, µM (highest dose often 46.2 µM), for inactives: top-dose activity change, negative = growth inhibition, actives largely listed as inhibitors; hit rate 15% among 420,000; also: potency is read from the fitted curve at half-maximal effect; nearly all actives have a fitted effect of over 55% in size
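A cellular qHTS used chicken DT40 cells lacking endogenous Tdp1 but carrying stably transfected human TDP1. Compounds were applied without camptothecin, and cell growth kinetics were judged by ATP-dependent luminescence after ≥48 hr.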
HT1080 IDH1KD tx – qHTS for induction of synthetic lethality in tumor cells producing 2HG: qHTS for the HT-1080-IDH1KD cell line; HT-1080 IDH1 knockdown viability, ATP luminescence, 48 h; AID 686971, 2013; hit rate 2% among 360,000; Potency, µM (titrated, usually from 46.1 µM), without a hit: at the highest dose activity, negative = toxicity, hits mostly cytotoxic;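 also: potency is read from the fitted curve at half-maximal effect; 0% = DMSO wells and -100% = cell-free medium wells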
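IDH1KD HT-1080 cells, 750/well, RPMI + 5% FBS; compound pinned after 2 h settling; 48 h, 37 °C; CellTiter-Glo luminescence; % activity normalised to DMSO and no-cell wells; curves fitted, classed by r2 and efficacy.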
IL-1B inflam inh – qHTS for Inhibitors of Inflammasome Signaling: IL-1-beta AlphaLISA Primary Screen. hit rate 4.7% among 360,000. activity change, % at 57.5 µM. THP-1 LPS/ATP IL-1B secretion, AlphaLISA, 16 h; stronger effect = lower value. AID 743279, 2014; in the data active = activity change below about -50%; inconclusive = mostly about -30% to -49%
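THP-1 cells pretreated 1 hr with compounds (up to 57.5 uM final), then stimulated with LPS (250 ng/mL final) plus ATP (1.25 mM final); secreted IL-1B measured by AlphaLISA after 16 hr, decreased signal indicating inhibition.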
DT40 TDP1 CPT – qHTS for Inhibitors of human tyrosyl-DNA phosphodiesterase 1 (TDP1): qHTS in cells in presence of CPT; chicken DT40 Tdp1-/-;hTDP1 cells + 20 nM CPT, ATP luminescence, 48 h; Potency, µM (series often up to 46.2 µM), for inactives: at the top dose activity change, negative = growth inhibition, actives largely listed as inhibitors; hit rate 12% among 420,000; also: potency is read from the fitted curve at half-maximal effect; nearly all actives have a fitted effect of over 55% in size
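Chicken DT40 Tdp1-/- cells complemented with human TDP1, 400 cells/well, exposed to compounds plus 20 nM camptothecin for at least 48 h at 37 C; viability read as ATP content by CellTiter-Glo luminescence.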
The depositor's hits bear a star; i = inactive; ? = inconclusive; . = no result shown; ! = not active in a repeat. Unless noted, calls follow the shape of the dose curve; as a rule, active = well fitted curve in the direction sought with a large enough effect; inconclusive = small, poorly fitted or top-dose-only effect, or another doubt; inactive = no such curve, though single readings can be large; an effect the other way counts as inactive or inconclusive. Unless noted, % is scaled to controls: 0 for no effect and ±100 for the full control effect.

SMILES	HT1080-NT tox	TDP1 cell noCPT	HT1080 IDH1KD tx	IL-1B inflam inh	DT40 TDP1 CPT
Cc1ccc(NC(=O)COC(=O)CCC(=O)c2ccc(C(C)(C)C)cc2)c([N+](=O)[O-])c1	9%	15µM*	18%	-1	?
Cn1c(=O)n(C)c2cc(N3CCOCC3)c(NS(=O)(=O)c3ccc(Cl)cc3)cc21	.	13µM*	.	.	?
CCCN(CCC)C(=O)CC(c1ccccc1)c1cc(C)ccc1O (stereo not given)	?	?	?	-57*	?
COc1cccc(-n2cc(CN(C)Cc3nc(Cc4cccc(F)c4)no3)cn2)c1	-1%	-29%	-2%	-25	?
CCOc1ccc(C2=Nn3c(nnc3-c3ccccc3)SC2)cc1Cl	-10%	-19%	-5%	33	-4%
COc1cc(OC)cc(C(=O)N2CCN(C(=O)c3cccs3)CC2)c1	-11%	4%	-11%	-10	22%
NC(Cc1cnc[nH]1)c1csc(Nc2ccc(C(F)(F)F)cn2)n1 (stereo not given)	0%	-26%	0%	22	-21%
COc1cccc(NC(=O)CSc2cc(C)[nH]c(=O)n2)c1	.	-28%	.	.	-8%
COc1ccc(C2/C=C\CN(S(=O)(=O)c3ccc(C)cc3)[C@H](Cc3ccccc3)C(=O)N2Cc2ccc(F)cc2)cc1 (stereo not given in full)	10%	?	8%	12	?
CN(C)C1=NCCN1CCCC1CCCC1	8%	12µM*	3%	23	?
Cc1ccc(C(C)C)c(OCCNCc2ccccc2)c1	5%	21µM*	0%	?	?
CCOC(=O)c1cc(C#N)c(SC(C(=O)N2CCCCC2)c2ccccc2)nc1C (stereo not given)	.	10µM*	.	.	?
COc1ccc(C)cc1NC(=O)C1COc2ccccc2O1 (stereo not given)	8%	-1%	0%	0	-3%
O=C(CSc1nnc(CNC(=O)c2ccco2)o1)Nc1nc2ccccc2s1	-1%	-28%	-1%	7	-23%
CCCCC(O)(c1ccccc1)C(CN1CCOCC1)c1ccccc1 (stereo not given)	-6%	?	-7%	-5	23µM*
O=C(NC(NC(=S)Nc1cc(Cl)ccc1Cl)C(Cl)(Cl)Cl)c1ccco1 (stereo not given)	?	-29%	?	-80*	?
C(=N\Nc1nc2ccccc2[nH]1)/c1c[nH]c2ccccc12	16µM*	16µM*	?	-95*	?
CCCCN1C[C@H](Cc2ccccc2)[C@@H](CC(=O)NCc2ccc(OC)cc2)C1=O	-8%	22µM*!	-4%	13	18µM*
CCOc1ccc(NC(=O)CCc2c(C)nc3c(c(C)nn3-c3ccccc3)c2C)cc1	.	-22%	.	.	-24%
O=[N+]([O-])c1ccc(/C=N/N2CCCCC2)cc1	13%	?	-2%	-19	?
O=C(Cc1ccc(F)cc1)N/N=C/c1ccccn1	-10%	-17%	-13%	-13	-19%
COc1ccc(N2CCN(C(=O)c3ccc(Br)o3)CC2)cc1	10%	-14%	19%	-9	-27%
O=C(NC1CCCCC1)c1ccc(Cn2c(SCc3cccc(F)c3)nc3cccnc32)cc1	.	21µM*	.	.	21µM*
CCCCCS(=O)(=O)c1oc(-c2cccs2)nc1S(=O)(=O)c1ccc(C)cc1	.	3.7µM*	.	.	4.6µM*
O=C(CC(SCCO)c1ccc2c(c1)OCO2)c1cccs1 (stereo not given)	?	12µM*	?	-75*	12µM*
CCN1CCN(c2ncnc3c2cnn3-c2ccc(C)c(Cl)c2)CC1	.	-21%	.	.	-18%
N#CCCn1cc(/C=N/O)c(-c2ccc(-c3ccccc3)cc2)n1	?	?	?	-19	23µM*
COc1ccccc1-n1nnnc1SCC(=O)NCC1(N2CCCCC2)CCCCC1	3%	-26%	7%	-11	-20%
